Laboratory results reported in publication PMC4336329 (PLoS ONE, 2015).
Out of some 310,000 compounds screened, about 14,000 (4.5%) showed an effect of 50% or more. The effect is printed as a negative number. Only a selection was taken, and strong results are over-represented in it overall.

Molecular target: human ether-à-go-go-related gene (hERG) potassium channel (human, UniProt Q12809)
Assay: primary screen, population patch clamp on CHO cells stably expressing hERG; higher = less effect of the substance
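Note: peak tail current of the secondary pulse compared with the same well before compound.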

human ether-à-go-go-related gene (hERG) potassium channel, sequence (Q12809 whole entry, looked up): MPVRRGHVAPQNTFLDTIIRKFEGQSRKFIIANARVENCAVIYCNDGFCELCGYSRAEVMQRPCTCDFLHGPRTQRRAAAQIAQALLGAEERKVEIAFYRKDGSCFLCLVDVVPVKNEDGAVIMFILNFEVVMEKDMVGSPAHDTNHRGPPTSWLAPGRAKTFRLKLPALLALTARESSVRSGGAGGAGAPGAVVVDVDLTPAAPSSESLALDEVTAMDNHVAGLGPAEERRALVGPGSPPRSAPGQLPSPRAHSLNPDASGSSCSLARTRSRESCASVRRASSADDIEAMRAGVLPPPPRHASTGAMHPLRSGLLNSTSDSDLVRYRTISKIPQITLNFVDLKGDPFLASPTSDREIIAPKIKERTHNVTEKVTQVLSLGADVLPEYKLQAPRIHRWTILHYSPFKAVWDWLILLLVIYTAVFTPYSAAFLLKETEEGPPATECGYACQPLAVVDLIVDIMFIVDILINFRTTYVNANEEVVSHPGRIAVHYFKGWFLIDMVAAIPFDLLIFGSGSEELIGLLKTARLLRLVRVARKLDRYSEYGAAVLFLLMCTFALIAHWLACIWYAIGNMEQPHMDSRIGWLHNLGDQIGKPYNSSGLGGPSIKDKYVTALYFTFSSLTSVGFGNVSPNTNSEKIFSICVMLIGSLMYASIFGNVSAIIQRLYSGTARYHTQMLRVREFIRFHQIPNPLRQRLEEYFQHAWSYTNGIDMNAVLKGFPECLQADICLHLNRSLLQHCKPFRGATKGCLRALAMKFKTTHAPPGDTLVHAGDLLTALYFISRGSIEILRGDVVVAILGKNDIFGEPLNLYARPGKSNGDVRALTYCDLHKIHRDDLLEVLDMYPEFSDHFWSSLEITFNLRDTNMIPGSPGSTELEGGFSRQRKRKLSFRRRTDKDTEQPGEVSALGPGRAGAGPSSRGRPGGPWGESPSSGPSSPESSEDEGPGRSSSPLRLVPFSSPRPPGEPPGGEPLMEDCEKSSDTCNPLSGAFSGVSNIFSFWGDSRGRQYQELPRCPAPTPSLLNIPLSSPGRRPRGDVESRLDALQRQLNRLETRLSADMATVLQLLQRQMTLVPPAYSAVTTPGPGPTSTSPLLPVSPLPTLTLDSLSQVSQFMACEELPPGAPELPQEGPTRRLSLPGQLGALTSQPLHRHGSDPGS

In order of falling “hERG current change (%, negative = inhibition) at 10uM” value:
1. O=C(O)COc1ccc(/C=C2/SC(=S)N(Cc3ccccc3)C2=O)cc1  17.3%
2. COc1ccccc1CNC(=O)Cn1cc([N+](=O)[O-])ccc1=O  15.2%
3. Cc1ccc(C(C)C)c(Oc2nnnn2-c2ccccc2)c1  14.2%
4. O=C(CCc1ccccc1)NCCCN1CCOCC1  12.3%
5. NCC(O)CN(c1ccccc1)c1ccccc1 (stereo not shown)  12%
6. COc1cc(NC(=O)c2c(F)c(F)c(OC)c(F)c2F)ccc1NC(=O)c1cccs1  11.2%
7. CCCCN(C)C(=O)C1CCN(Cc2cccnc2)CC1  9.71%
8. CCCOc1cccc(C2C(C(=O)c3ccc(C)o3)=C(O)C(=O)N2c2nc(C)c(C(C)=O)s2)c1 (stereo not shown)  9.66%
9. CCc1ccccc1NC(=O)C/C(C)=N/NC(=O)COc1ccccc1C  9.02%
10. O=C1c2ccc3c4c(ccc(c24)C(=O)N1c1cccc(O)c1)C(=O)N(c1cccc(O)c1)C3=O  8.86%
11. Cl.OCCNCCNCc1ccccc1OCc1ccccc1  8.83%
12. COCC(C)NCc1cc(Br)ccc1OC.O=C(O)C(=O)O (stereo not shown)  8.73%
13. COc1ccc(C(=O)N/N=C\c2coc3ccccc3c2=O)cc1  6.36%
14. CCOC(=O)Cc1csc(NC(=O)NC2(C(F)(F)F)Oc3ccccc3O2)n1  5.19%
15. OCC(O)CN(c1ccccc1)c1ccccc1 (stereo not shown)  2.58%
16. C=CCOc1ccc(Br)cc1CNCCO.Cl  0.469%
17. COc1cnc(-c2ccccc2)nc1Oc1cccc(C)c1C  -0.114%
18. COc1ccc(S(=O)(=O)Nc2ccccc2C(=O)N2CCOCC2)cc1C  -0.937%
19. O=C(CCc1nnc2n(Cc3ccccc3)c(=O)c3ccccc3n12)NCCN1CCOCC1  -1.06%
20. CCC(=O)Oc1cccc(C(=O)Nc2cccc(NC(=O)c3ccco3)c2)c1  -1.06%
21. CC(Oc1ccccc1)c1nnc(N)s1 (stereo not shown)  -1.12%
22. CCCCCCn1c(=O)c(C(=O)Nc2nnc(C)s2)c(O)c2ccccc21  -1.74%
23. Cc1ccc(OC(C)c2nnc(N)s2)cc1Cl (stereo not shown)  -2.12%
24. COc1cc(CNCCO)cc(Br)c1OCc1ccccc1Cl.Cl  -3.45%
25. CCCCN(C)C(=O)C1CCN(Cc2ccccn2)CC1.O=C(O)C(=O)O  -4.27%
26. COc1ccc(C(=S)N2CCCC2)cc1Br  -7.39%
27. Cc1nnc(Nc2ccc3c(c2)OCO3)c2ccccc12  -7.51%
28. COc1cccc(CNCCO)c1OCc1ccccc1Cl.Cl  -8.68%
29. Cc1ccccc1C1c2[nH]c3ccccc3c2CCN1C(=O)c1ccc(=O)n(C)n1 (stereo not shown)  -10.6%
30. CCn1cc(C(=O)N2CCn3c(nc4ccccc43)C2)c(=O)c2ccc(C)nc21  -12.4%
31. Cl.OCCN(CCO)CC(O)CN(c1ccccc1)c1ccccc1 (stereo not shown)  -14.6%
32. Fc1ccccc1Nc1nc(NCc2ccco2)nc(N2CCOCC2)n1  -15.8%
33. O=C(CCc1nnc2n(Cc3ccc(F)cc3)c(=O)c3ccccc3n12)NCCCN1CCOCC1  -16.4%
34. Cc1ccc(Cn2c(=O)c3ccccc3n3c(CCC(=O)NCCN4CCOCC4)nnc23)cc1  -19.5%
35. O=C(NCCc1ccccc1)c1ccc(CS(=O)(=O)Cc2ccccc2F)o1  -19.7%
36. O=C(CCc1nnc2n(Cc3ccc(F)cc3)c(=O)c3ccccc3n12)NCCN1CCOCC1  -20.3%
37. COc1cc(CNCCO)cc(Br)c1OCc1ccccc1.Cl  -25.4%
38. Clc1ccc(CSc2nncn2-c2ccccn2)cc1  -28.7%
39. CCS(=O)(=O)n1nc(-c2ccccc2)nc1NCc1ccco1  -29.9%
40. CCc1ccc(NC(=O)C/C(C)=N/NC(=O)COc2ccc(C)cc2Br)cc1  -30.5%
41. COc1ccc(NC(=O)CSC2=C(C#N)C(c3ccco3)C3=C(CCCC3=O)N2)c(OC)c1 (stereo not shown)  -33.2%
42. CC(=O)N1CCC(N(CCCOC(C)C)S(=O)(=O)c2ccc([N+](=O)[O-])cc2)CC1  -35.3%
43. CC(C)(CO)NCc1cc(Br)ccc1OCc1ccccc1.Cl  -35.5%
44. CNCC(O)CN(c1ccccc1)c1ccccc1 (stereo not shown)  -39.8%
45. CC1CCCC(C)N1CCNC(=O)CCc1nnc2n(Cc3ccccc3)c(=O)c3ccccc3n12 (stereo not shown)  -42.6%
46. Cl.OCCNCc1cc(Br)ccc1OCc1ccc(F)cc1  -49.7%
47. CC1CCCCN1CCNC(=O)CCc1nnc2n(Cc3ccccc3)c(=O)c3ccccc3n12 (stereo not shown)  -51.6%
48. CN(CCO)CC(O)CN(c1ccccc1)c1ccccc1.Cl (stereo not shown)  -52.1%
49. CCc1ccc(NC(=O)C/C(C)=N/NC(=O)COc2ccccc2C)cc1  -53.2%
50. CN(C)CC(O)CN(c1ccccc1)c1ccccc1 (stereo not shown)  -54%
51. Cl.OCCNCc1cc(Br)ccc1OCc1ccccc1  -55.7%
52. O=C(CCc1nnc2n(Cc3ccc(Cl)cc3)c(=O)c3ccccc3n12)NCCCN1CCOCC1  -59.9%
53. CC(C)NCc1cc(Br)ccc1OCc1ccccc1.Cl  -61.8%
54. Cl.OCCNCc1cc(Br)ccc1OCc1ccc(Cl)cc1  -66.6%
55. COc1ccc(OC(C)c2nnc(N)s2)cc1 (stereo not shown)  -71.4%
56. CCCCN(C)C(=O)C1CCN(CCCc2ccccc2)CC1.O=C(O)C(=O)O  -73.4%
57. Cl.OCCNCc1cc(Br)ccc1OCc1ccccc1Cl  -74.9%
58. O=C(CCc1nnc2n(Cc3ccc(Cl)cc3)c(=O)c3ccccc3n12)NCCN1CCCC1  -75.8%
